This note sets out measurements from the supplement of paper PMC11150407.

The cell viability is a read-out of living cells in per cent, often relative to untreated cells.

Structures can show the parent of a compound that is named as a salt. Hit rate of the full screen: of about 2,100 compounds, about 180 (8.6%) showed an effect of 50% or more. The entries come from a sample that favours strong results as a whole.

This assay concerns MOLM1 and UCSD/AML1 (averaged). Nature of the assay: cell viability relative to DMSO control (POC); higher = less growth inhibition. Conditions: 1 µM; 72 h. Here is the method: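 Primary viability screen in the 3q26 EVI1-high AML cell lines MOLM1 and UCSD/AML1 (1.5e3 cells/well, 384-well), compounds at 1 uM for 72 h. ATP CellTiter-Glo read-out given as percent of viable cells over DMSO control (POC), averaged over duplicates. DMSO was the negative control and 5 uM etoposide the positive control. This mapping covers the MicroSource Spectrum and Selleck anticancer libraries (drug names).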
Regarding `Oc1cccc(-c2nc(N3CCOCC3)c3oc4ncccc4c3n2)c1`, the cell viability came to 25.7%. The result for `O=c1cc(N2CCOCC2)oc2c(-c3ccccc3)cccc12` reads 73.8%; that for `Nc1ccc(C(=O)Nc2cccc(-c3nc(N4CCOCC4)c4oc5ncccc5c4n3)c2)cn1`, 52.7%. Take `OC[C@H]1O[C@@H](OCCc2ccc(O)cc2)[C@H](O)[C@@H](O)[C@@H]1O`: the cell viability was 107%.

Regarding `CC(=O)O[C@H]1CC[C@]2(C)C3=C(CC[C@H]2C1(C)C)[C@]1(C)CC[C@H]([C@H](C)CCC=C(C)C)[C@@]1(C)CC3`, the cell viability turned out to be 94.1%.

`CCn1c(-c2nonc2N)nc2c(C#CC(C)(C)O)ncc(OC[C@H]3CCCNC3)c21`: the cell viability came to 54%. The figure for `CCCCC[C@H](CC(=O)O)C(=O)O` is 111%; for `CCCCCCCCCCCCCCCCCCCCCCO` it is 101%.

Turning to `C[N+](C)(C)CCCCCC[N+](C)(C)C`, the cell viability turned out to be 114%. Consider `CCCCCCCCCCCCCCCC[N+](C)(C)C`, for which the cell viability was 43.7%. The figure for `COc1cc(OC)c(-c2c(OC)cc(OC)cc2OC)c(OC)c1` is 104%; for `CC1CCC2(OC1)OC1CC3C4CCC5C[C@@H](O)CCC5(C)C4=CCC3(C)C1[C@@H]2C` (stereo partly drawn) [3beta-HYDROXYISOALLOSPIROST-9(11)-ENE] it is 91.8%; for `CC(=O)Nc1cccc(-n2c(=O)n(C3CC3)c(=O)c3c(Nc4ccc(I)cc4F)n(C)c(=O)c(C)c32)c1` it is 27.3%.

As to `CC(=O)Oc1cc(C)c2c(c1C(OC(C)=O)OC(C)=O)Oc1c(c(C)c(OC(C)=O)c3c1C(OC(C)=O)OC3=O)OC2=O` (centres undefined), the cell viability was determined as 97.6%.

Consider `CC(=O)O[C@H]1C[C@@H](OC(C)=O)C(C)(C)C2CC(=O)[C@]3(C)C(CC[C@@]4(C)[C@H](c5ccoc5)OC(=O)[C@H]5O[C@]543)[C@]21C` (some centres undefined), for which the cell viability came to 97.1%. Consider `CC(=O)Oc1cc(OC(C)=O)c2c(c1)O[C@H](c1ccc(OC(C)=O)c(OC(C)=O)c1)[C@@H](OC(C)=O)C2`, for which the cell viability came to 96.7%. The result for `COc1ccc(-c2cc(=O)c3c(O)cc(O)cc3o2)cc1O` reads 83%. The result for `C=CC(=O)Nc1cccc(Oc2nc(Nc3ccc(N4CCN(C)CC4)cc3OC)ncc2Cl)c1` reads 86.3%. The figure for `COc1cc(N2CCC(N3CCN(C)CC3)CC2)ccc1Nc1ncc(Cl)c(Nc2ccccc2S(=O)(=O)C(C)C)n1` is 30.7%; for `COc1ccc(-c2oc3c(CC=C(C)C)c(O[C@@H]4O[C@H](CO)[C@@H](O)[C@H](O)[C@H]4O)cc(O)c3c(=O)c2O[C@@H]2O[C@@H](C)[C@H](O)[C@@H](O)[C@H]2O)cc1` it is 83%; for `CC(=O)O[C@H]1CC[C@@]2(C)[C@@H](CC[C@@H]3[C@@H]2CC(=O)[C@]2(C)[C@@H]4[C@H](C[C@@H]32)O[C@]2(CC[C@@H](C)CO2)[C@H]4C)C1` it is 88.1%.

As for `COc1cc(OC2CCN(C)CC2)ccc1Nc1ncc2c(n1)n(C1CCCC1)c(=O)n2C`, the cell viability was found to be 70.8%.

As to `CC[C@@H]1C(=O)N(C)c2cnc(Nc3ccc(C(=O)NC4CCN(C)CC4)cc3OC)nc2N1C1CCCC1`, the cell viability came out at 13.2%. Regarding `CC[C@@H]1C(=O)N(C)c2cnc(Nc3ccc(C(=O)N[C@H]4CC[C@H](N5CCN(CC6CC6)CC5)CC4)cc3OC)nc2N1C(C)C` [BI6727 (Volasertib)], the cell viability was found to be 14.5%.

With `CCOC(=O)CCCCCCCCCCCCC1C=CCC1` (centres undefined), the cell viability was 103%. The result for `CN1CCN(C(c2ccccc2)c2ccccc2)CC1` reads 102%. The figure for `COC(=O)C1=CO[C@@H](O[C@@H]2O[C@H](CO)[C@@H](O)[C@H](O)[C@H]2O)[C@@H]2[C@@H](C)[C@@H](O)C[C@H]12` is 94.9%. Consider `CC1(C)CCC[C@]2(C)[C@@H]3[C@H]1[C@@H](O)[C@@]2(C)C[C@H]3O`, for which the cell viability is 92%. As for `CC(C)C[C@H](N)C(=O)N[C@@H](C)C(=O)O`, the cell viability is 98.2%.

Consider `CC(=O)OC(C)(C)[C@@H]1Cc2cc3ccc(=O)oc3cc2O1`, for which the cell viability came out at 100%. Take `CCNC(=O)c1noc(-c2cc(C(C)C)c(O)cc2O)c1-c1ccc(CN2CCOCC2)cc1` [Luminespib (AUY-922, NVP-AUY922)]: the cell viability came out at 2.13%. `O=C(O)[C@H](O)[C@@](O)(Cc1ccc(O)cc1)C(=O)O`: the cell viability was determined as 92.1%.

For `C/C=C(\C)C(=O)O[C@@H]1c2c(ccc3ccc(=O)oc23)OC(C)(C)[C@@H]1OC(C)=O`, the cell viability turned out to be 101%. The figure for `c1ccc2c(CCNc3ccc(Nc4ccncc4)cc3)c[nH]c2c1` is 43.4%; for `N[C@@H](Cc1c[nH]c2ccccc12)C(=O)O` it is 89.5%. The figure for `OCc1c[nH]c2ccccc12` is 87.2%; for `Cc1cc(O)c(C=O)c(O)c1C(=O)O` it is 121%. The figure for `CC(=O)Oc1ccc2c(c1C(C)C)CCC1C(C)(C)CCC[C@]21C` (some centres undefined) is 91.9%; for `CC1(C)CC23C(=O)CCC(O)C2(C)CCC13` (centres undefined) it is 96.7%; for `CN1CCC(c2c(O)cc(O)c3c(=O)cc(-c4ccccc4Cl)oc23)C(O)C1` (centres undefined) [Flavopiridol (Alvocidib) HCl] it is 1.36%. `CC(C)CCC[C@@H](C)[C@H]1CC[C@H]2[C@@H]3C(=O)C=C4C[C@@H](O)CC[C@]4(C)[C@H]3CC[C@]12C`: the cell viability came to 95.7%. For the molecule `CCN(CC)CCNC(=O)COc1ccc(OC)cc1`, the cell viability turned out to be 97.5%. Take `CCN(CC)CCCCNc1ncc2cc(-c3cc(OC)cc(OC)c3)c(NC(=O)NC(C)(C)C)nc2n1`: the cell viability is 36.8%.

With `Nc1nc(Nc2ccc(S(N)(=O)=O)cc2)nn1C(=O)c1c(F)cccc1F`, the cell viability worked out at 53.8%.

In the case of `Cn1c(=O)c(F)c(Nc2ccc(I)cc2F)c2c(=O)n(C[C@@H](O)CO)cnc21`, the cell viability came to 24.8%. The figure for `Cn1c(=O)c2c(ncn2CC(O)CO)n(C)c1=O` (centres undefined) is 103%; for `CC(O)Cn1cnc2c1c(=O)n(C)c(=O)n2C` (centres undefined) it is 94.4%. The figure for `CC(C)c1cccc(=O)c(O)c1` is 93.6%; for `COc1cc2ccc(=O)oc2c(O)c1O` it is 88.3%; for `CC1(O)CC2C(CC1O)C2(C)C` (centres undefined) it is 87.5%. The result for `COc1cc(-c2coc3cc(OCc4ccccc4)c(OC)c(O)c3c2=O)cc(O)c1OC` reads 95.2%; that for `NC(Cn1ccc(=O)c(O)c1)C(=O)O` (centres undefined), 92.7%; that for `CC(=O)O[C@@H]1C[C@H]2C(C)(C)[C@@H](O)CC[C@]2(C)[C@H]2CC[C@@]3(C)[C@H](c4ccoc4)OC(=O)[C@H]4O[C@]43[C@@]21C` [beta-DIHYDROGEDUNOL], 90.3%.

In the case of `CC(=O)N[C@@H](Cc1c[nH]c2ccccc12)C(=O)O`, the cell viability stood at 106%.

Turning to `CC(=O)N[C@@H](Cc1c[nH]c2ccccc12)C(N)=O`, the cell viability worked out at 101%. With `CC(C)C[C@@H](NC(=O)[C@H](C)NC(=O)CNC(=O)[C@@H](NC=O)C(C)C)C(=O)N[C@@H](C)C(=O)N[C@@H](C(=O)N[C@H](C(=O)N[C@H](C(=O)N[C@@H](Cc1c[nH]c2ccccc12)C(=O)N[C@H](CC(C)C)C(=O)N[C@@H](Cc1c[nH]c2ccccc12)C(=O)N[C@H](CC(C)C)C(=O)N[C@@H](Cc1c[nH]c2ccccc12)C(=O)N[C@H](CC(C)C)C(=O)N[C@@H](Cc1c[nH]c2ccccc12)C(=O)NCCO)C(C)C)C(C)C)C(C)C`, the cell viability is 5.86%. The result for `CC1(C)CC2C1CCC1(C)OC1CCC2(C)O` (centres undefined) reads 95.8%. The result for `Cc1cc(O)c(C)c(O)c1C(=O)O` reads 97.3%; that for `O=C(NC1CCNCC1)c1n[nH]cc1NC(=O)c1c(Cl)cccc1Cl`, 13.3%. The result for `NC1=NCCN1CC(=O)O` reads 95.6%; that for `CC(C)(C)Cn1c(N)nc2ccc(-c3[nH]c(C(C)(C)C)nc3-c3ccc(F)cc3)nc21`, 91%. For the molecule `C[C@@H](Oc1cc(-c2cnn(C3CCNCC3)c2)cnc1N)c1c(Cl)ccc(F)c1Cl`, the cell viability is 21.4%. Consider `NC(=O)Nc1sc(-c2ccc(F)cc2)cc1C(N)=O`, for which the cell viability amounted to 42.3%. Turning to `OC[C@H]1O[C@@H](O[C@H]2[C@H](O)[C@@H](O)[C@@H](O)O[C@@H]2CO)[C@H](O)[C@@H](O)[C@@H]1O`, the cell viability stood at 105%.

`CCC(=O)OC1[C@@H]2CC3=C4CC(=O)O[C@@H](c5ccoc5)[C@]4(C)CCC3[C@@](C)(C2=O)[C@@H](CC(=O)OC)C1(C)C` (some centres undefined): the cell viability came out at 88.5%.

Take `COc1ccc(-c2coc3c(OC)c(OC)cc(O)c3c2=O)cc1`: the cell viability was determined as 101%. Consider `C#CCCCCCCCCCCCC(O)CC(O)COC(C)=O` (centres undefined), for which the cell viability came out at 88.5%. The figure for `C[C@]12CC[C@@H]3c4ccc(O)cc4CC[C@H]3[C@@H]1CC[C@@H]2O` is 91.5%. Regarding `COc1ccc2c(c1)CC[C@@H]1[C@@H]2CC[C@]2(C)[C@@H](O)CC[C@@H]12`, the cell viability stood at 96.8%. The figure for `COc1cc2c(cc1O)CC[C@@H]1[C@@H]2CC[C@]2(C)[C@@H](O)CC[C@@H]12` [2-Methoxyestradiol] is 13.7%; for `C[C@]12CC[C@@H]3c4ccc(O)cc4CC[C@H]3[C@@H]1CC[C@@H]2O` [Estradiol] it is 96.7%.

As to `CC[C@H](/C=C/[C@@H](C)[C@H]1CC[C@H]2[C@@H]3CCC4=CC(=O)CC[C@]4(C)[C@H]3CC[C@]12C)C(C)C`, the cell viability was 108%. For `CC(=O)CCCCn1c(=O)c2c(ncn2C)n(C)c1=O`, the cell viability was determined as 104%. The figure for `COc1c(O)cc2oc3cc(O)c(CC=C(C)C)c(O)c3c(=O)c2c1CC=C(C)C` [alpha-MANGOSTIN] is 95.2%; for `COc1cc(C(C)=O)cc(OC)c1O` it is 105%; for `COC(=O)C[C@H]1C(C)(C)C(=O)[C@@H]2CC3C4=CC(=O)O[C@@H](c5ccoc5)[C@]4(C)CC[C@@H]3[C@@]1(C)C2=O` (some centres undefined) it is 98.6%. On to `O=C(c1ccc(OCCN2CCCCC2)cc1)c1c(-c2ccc(O)cc2)sc2cc(O)ccc12` [Evista (Raloxifene Hydrochloride)], for which the cell viability came out at 95.1%. The figure for `O=C(Cc1ccc(-c2ccc(OCCN3CCOCC3)cc2)cn1)NCc1ccccc1` is 8.82%; for `CCCCOc1ccc(OCCCN2CCOCC2)cc1` it is 97.5%; for `O=C(c1ccc(OCCN2CCCCC2)cc1)c1c(-c2ccc(O)cc2)sc2cc(O)ccc12` it is 83.3%.

With `COC(=O)C(Cc1ccccc1)NC(=O)/C(=C1/OC(=O)C(c2ccccc2)=C1O)c1ccccc1` (centres undefined), the cell viability stood at 105%.

For the molecule `CC1(C)CC[C@]2(C(=O)O)CC[C@]3(C)C(=CCC4[C@@]5(C)CC[C@@H](O)C(C)(C)C5CC[C@]43C)C2C1` (some centres undefined), the cell viability was found to be 102%. With `COc1ccc(-c2coc3cc(O)ccc3c2=O)c(O)c1O`, the cell viability was found to be 99.7%. Consider `CC(=O)O[C@H]1CC[C@]2(C)[C@H]3CC[C@@]4(C)[C@H](c5ccoc5)OC(=O)[C@H]5O[C@]54[C@]3(C)[C@H](OC(C)=O)C[C@H]2C1(C)C` [3beta-ACETOXYDEOXODIHYDROGEDUNIN], for which the cell viability amounted to 91.2%.
